The values that follow come from PubChem BioAssay (NCATS).

Where “and” joins values, the source holds several entries; their conditions need not be identical. Equal entries are not always repeated. Records with an inconclusive call do not appear. Values without a mark were called inactive. The call rests on the fitted dose curve; in most records, active means well fitted curve in the direction sought with a large enough effect; inconclusive means small, poorly fitted or top-dose-only effect, or another doubt; inactive means no such curve, though single readings can be large or run the other way.
On the % scale 0 is the no-effect control and ±100 the full control effect.

This assay in a line: qHTS Assay for Identifying Gametocytocidal Compounds (AID 743244).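 Further: actives lower the fluorescent signal which means gametocytes are killed.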 Particulars: P. falciparum 3D7 stage III-V gametocytes, alamarBlue, 72 h; max response: hits give low values. An outline of the steps:
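Compounds are pinned into medium, gametocytes (stage III–V, 3D7, 20,000 cells/well) added, and plates held 72 h at 37 °C in 5% CO2. AlamarBlue follows for 24 h before fluorescence reading.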
A general note: Quantitative high-throughput screening tests each substance at several concentrations.
For `COc1ccc2c3c1O[C@H]1[C@H](O)CC[C@H]4[C@@H](C2)N(C)CC[C@@]341`, the max response was -0.489%.

Regarding `CNC(C)(C)Cc1ccccc1`, the max response was 20.1%. Under `O=c1oc2ccccc2c(O)c1Cc1c(O)c2ccccc2oc1=O` stands 2.96%; under `O=[N+]([O-])O[C@H]1CO[C@H]2[C@@H]1OC[C@H]2O[N+](=O)[O-]`, 30.8%.

`C[C@H]1[C@@H]2Cc3ccc(O)cc3[C@@]1(C)CCN2C`: the max response is 2.87%.

`COC(=O)[C@@H](N)CCCN/C(N)=N/[N+](=O)[O-]`: the max response is -0.272%.

Regarding `c1ccc2c(c1)sc1ccccc12`, the max response was 5.76%. As to `CCN[C@@H](C)Cc1cccc(C(F)(F)F)c1`, the max response is 13.9%. Take `C[N+]1(CCF)[C@@H]2CC[C@H]1CC(OC(=O)C(O)(c1ccccc1)c1ccccc1)C2` (some centres not stated): the max response was 7.34%.

For `CCN[C@H](C)Cc1cccc(C(F)(F)F)c1`, the max response was 16.7%. Take `COc1c2c(cc3c1OCO3)CCN(C)C2`: the max response is 7.33%. With `CN(C)CCc1c[nH]c2cccc(OP(=O)(O)O)c12`, the max response is 13%.

Consider `C[C@]12CC[C@@H]3c4ccc(OC(=O)N(CCCl)CCCl)cc4CC[C@H]3[C@@H]1CC[C@@H]2O`, for which the max response is -1.39%. Then `CCN[C@@H](C)Cc1ccccc1`, with -4.1%; and `CCCCCCC(=O)CCCCCC/C=C/C[C@@H](O)[C@H](O)[C@@](N)(CO)C(=O)O`, with -3.38% and -2.5%; and `Cc1nnc2n1-c1ccc(Cl)cc1C(c1ccccc1Cl)=NC2`, with -0.695%.

For `O=C(O)/C=C\C(=O)O`, the max response was 2.8%. Under `CCOP(=S)(OCC)Oc1ccc2c(C)c(Cl)c(=O)oc2c1` stands -0.845%.

In the case of `O=C1CN=C(c2ccccc2)c2cc([N+](=O)[O-])ccc2N1`, the max response was 13.6%. Under `CC(=O)CC(c1ccccc1)c1c(O)c2ccccc2oc1=O` (configuration not stated) stands 17.5% and 36.1%. For `C[C@]12CC[C@@H]3c4ccc(OC(=O)N(CCCl)CCCl)cc4CC[C@H]3[C@@H]1CC[C@@H]2OP(=O)(O)O`, the max response was 0.678% and -5.22%. As to `O=c1[nH]cnc2[nH]ncc12`, the max response is -1.56%.
